Assay results published in PubChem BioAssay (EPA / NIEHS).
Calls of active or inactive are those of the source. Rule for the calls: active = hit-call score of the fitted dose curve at least 0.9, where 1 is the maximum; inactive = score below 0.9.

The compounds below were run on Alkaline Phosphatase, Placental (ALPP) gene, ALPP (gene 250) (assay: LTEA_HepaRG_ALPP: Life Technologies and Expression Analysis (LTEA) Assay for Alkaline Phosphatase, Placental (ALPP) gene using HepaRG (AID 2283468;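 for AC50: differentiated human HepaRG liver cells in serum-free induction medium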)). Conditions: mRNA level, 48 h; actives raise or lower the signal.
Outline: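 ALPP transcript level, measured by qRT-PCR and normalized to three housekeeping genes (ACTB, GAPDH, POLR2A), after 48 h dosing of differentiated HepaRG in serum-free induction medium. Top concentration 100 uM with half-log dilutions (8 points, 0.5% DMSO, duplicates); bidirectional fitting relative to DMSO.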
With `CCn1nc(Cc2ccccc2)cc1C1CCN(C[C@H]2C[C@H](N(C)[C@@H](C(=O)O)C(C)C)C[C@@H]2c2cccc(F)c2)CC1` the AC50 was 23.8 µM (active).
In the case of `O=c1n(CC2CO2)c(=O)n(CC2CO2)c(=O)n1CC1CO1` (stereo not drawn), the outcome is reported as “inactive”.
With `O=C(O)CCN(C1(C(=O)NO)CCCC1)S(=O)(=O)c1ccc(Oc2ccc(F)cc2)cc1` the outcome was “inactive”.
In the case of `CCNc1ccccc1`, the outcome is reported as “inactive”.
In the case of `Cc1c(-c2cccnc2)c2ccccc2n1CCCCC(=O)O`, the outcome is reported as “inactive”.
With `COC(=O)c1ccccc1O` the outcome was “inactive”.
For `CC1=CC(=O)CC(C)(C)C1`, the outcome was “inactive”.
For `O=C(O)c1cc(N=Nc2ccc(S(=O)(=O)Nc3ccccn3)cc2)ccc1O`, the outcome was “inactive”.
In the case of `CC(=O)OC[C@H]1O[C@@](COC(C)=O)(O[C@H]2O[C@H](COC(C)=O)[C@@H](OC(C)=O)[C@H](OC(C)=O)[C@H]2OC(C)=O)[C@@H](OC(C)=O)[C@@H]1OC(C)=O`, the outcome is reported as “inactive”.
For `CC(C)CC(C)(O)C#CC(C)(O)CC(C)C` (stereo not drawn), the outcome was “inactive”.
In the case of `CC(C)(O)c1coc(S(=O)(=O)NC(=O)Nc2c3c(cc4c2CCC4)CCC3)c1`, the outcome is reported as “inactive”.
For `CC(C)CCCCCCCOC(=O)CCCCC(=O)OCCCCCCCC(C)C`, the outcome was “inactive”.
In the case of `CCOc1cccc(-n2cc(C(=O)N3CCN(c4cc(C(=O)O)c5ccccc5c4)CC3)nc2-c2ccc(C)cc2)c1`, the AC50 is reported as 24.1 µM (active).
In the case of `COc1ccc2sc(C(=O)Nc3nnn[nH]3)c(OC(C)C)c2c1`, the outcome is reported as “inactive”.
In the case of `Clc1nc(Cl)c(Cl)c(Cl)c1Cl`, the outcome is reported as “inactive”.
`COC(=O)CC(=O)OC` was tested, and the outcome was “inactive”.
With `O=c1[nH]c2ccc(S(=O)CCN3CCC(Cc4ccc(F)cc4)CC3)cc2o1` (stereo not drawn) the AC50 was 64.7 µM (active).
With `COc1ccc(-n2nc(C(F)F)cc2-c2ccc(S(C)=O)cc2)cc1` (stereo not drawn) the outcome was “inactive”.
In the case of `Nc1nc2ncc(CNc3ccc(C(=O)N[C@@H](CCC(=O)O)C(=O)O)cc3)nc2c(=O)[nH]1`, the outcome is reported as “inactive”.
For `CC(C)=CCCC(C)=CC=O`, the outcome was “inactive”.
With `COc1ccc(/C=C/S(=O)(=O)NC(=O)c2ccc(C)cc2Cl)cc1` the outcome was “inactive”.
With `C1=CCCC=CCCC=CCC1` the outcome was “inactive”.
`Nc1cccc(N)c1` was tested, and the outcome was “inactive”.
`CN(C)c1ccc(Cc2ccc(N(C)C)cc2)cc1` was tested, and the AC50 was 61.6 µM (active).
`On1ccccc1=S` was tested, and the outcome was “inactive”.
For `O=C1OC(=O)C2C3C=CC(C3)C12` (stereo not drawn), the outcome was “inactive”.
`C=CC(=C)CCC=C(C)C` was tested, and the outcome was “inactive”.
For `Cn1c(=O)c2c(ncn2C)n(C)c1=O`, the outcome was “inactive”.
In the case of `O=C(OC[C@H]1O[C@@H](OC(=O)c2cc(O)c(O)c(OC(=O)c3cc(O)c(O)c(O)c3)c2)[C@H](OC(=O)c2cc(O)c(O)c(OC(=O)c3cc(O)c(O)c(O)c3)c2)[C@@H](OC(=O)c2cc(O)c(O)c(OC(=O)c3cc(O)c(O)c(O)c3)c2)[C@@H]1OC(=O)c1cc(O)c(O)c(OC(=O)c2cc(O)c(O)c(O)c2)c1)c1cc(O)c(O)c(OC(=O)c2cc(O)c(O)c(O)c2)c1`, the AC50 is reported as 3.31 µM (active).

These compounds were tested on Bcl-2 (BAD) gene, BAD (gene 572) (assay: LTEA_HepaRG_BAD: Life Technologies and Expression Analysis (LTEA) Assay for Bcl-2 (BAD) gene using HepaRG (AID 2283469)). Conditions: mRNA level, 48 h; actives raise or lower the signal.
Outline: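 BAD transcript change, measured by qRT-PCR against three housekeeping genes and fitted in both directions relative to 0.5% DMSO, after 48 h chemical treatment of human HepaRG liver cells at concentrations up to 100 uM.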
With `CCn1nc(Cc2ccccc2)cc1C1CCN(C[C@H]2C[C@H](N(C)[C@@H](C(=O)O)C(C)C)C[C@@H]2c2cccc(F)c2)CC1` the outcome was “inactive”.
With `O=c1n(CC2CO2)c(=O)n(CC2CO2)c(=O)n1CC1CO1` (stereo not drawn) the outcome was “inactive”.
With `O=C(O)CCN(C1(C(=O)NO)CCCC1)S(=O)(=O)c1ccc(Oc2ccc(F)cc2)cc1` the outcome was “inactive”.
In the case of `CCNc1ccccc1`, the outcome is reported as “inactive”.
For `Cc1c(-c2cccnc2)c2ccccc2n1CCCCC(=O)O`, the outcome was “inactive”.
With `COC(=O)c1ccccc1O` the outcome was “inactive”.
With `CC1=CC(=O)CC(C)(C)C1` the outcome was “inactive”.
For `O=C(O)c1cc(N=Nc2ccc(S(=O)(=O)Nc3ccccn3)cc2)ccc1O`, the outcome was “inactive”.
With `CC(=O)OC[C@H]1O[C@@](COC(C)=O)(O[C@H]2O[C@H](COC(C)=O)[C@@H](OC(C)=O)[C@H](OC(C)=O)[C@H]2OC(C)=O)[C@@H](OC(C)=O)[C@@H]1OC(C)=O` the outcome was “inactive”.
With `CC(C)CC(C)(O)C#CC(C)(O)CC(C)C` (stereo not drawn) the outcome was “inactive”.
With `CC(C)(O)c1coc(S(=O)(=O)NC(=O)Nc2c3c(cc4c2CCC4)CCC3)c1` the outcome was “inactive”.
With `CC(C)CCCCCCCOC(=O)CCCCC(=O)OCCCCCCCC(C)C` the outcome was “inactive”.
In the case of `CCOc1cccc(-n2cc(C(=O)N3CCN(c4cc(C(=O)O)c5ccccc5c4)CC3)nc2-c2ccc(C)cc2)c1`, the outcome is reported as “inactive”.
In the case of `COc1ccc2sc(C(=O)Nc3nnn[nH]3)c(OC(C)C)c2c1`, the outcome is reported as “inactive”.
With `Clc1nc(Cl)c(Cl)c(Cl)c1Cl` the outcome was “inactive”.
In the case of `COC(=O)CC(=O)OC`, the outcome is reported as “inactive”.
For `O=c1[nH]c2ccc(S(=O)CCN3CCC(Cc4ccc(F)cc4)CC3)cc2o1` (stereo not drawn), the outcome was “inactive”.
With `COc1ccc(-n2nc(C(F)F)cc2-c2ccc(S(C)=O)cc2)cc1` (stereo not drawn) the outcome was “inactive”.
With `Nc1nc2ncc(CNc3ccc(C(=O)N[C@@H](CCC(=O)O)C(=O)O)cc3)nc2c(=O)[nH]1` the outcome was “inactive”.
`CC(C)=CCCC(C)=CC=O` was tested, and the outcome was “inactive”.
`COc1ccc(/C=C/S(=O)(=O)NC(=O)c2ccc(C)cc2Cl)cc1` was tested, and the outcome was “inactive”.
With `C1=CCCC=CCCC=CCC1` the outcome was “inactive”.
With `Nc1cccc(N)c1` the outcome was “inactive”.
With `CN(C)c1ccc(Cc2ccc(N(C)C)cc2)cc1` the outcome was “inactive”.
In the case of `On1ccccc1=S`, the outcome is reported as “inactive”.
For `O=C1OC(=O)C2C3C=CC(C3)C12` (stereo not drawn), the outcome was “inactive”.
`C=CC(=C)CCC=C(C)C` was tested, and the outcome was “inactive”.
For `Cn1c(=O)c2c(ncn2C)n(C)c1=O`, the outcome was “inactive”.
For `O=C(OC[C@H]1O[C@@H](OC(=O)c2cc(O)c(O)c(OC(=O)c3cc(O)c(O)c(O)c3)c2)[C@H](OC(=O)c2cc(O)c(O)c(OC(=O)c3cc(O)c(O)c(O)c3)c2)[C@@H](OC(=O)c2cc(O)c(O)c(OC(=O)c3cc(O)c(O)c(O)c3)c2)[C@@H]1OC(=O)c1cc(O)c(O)c(OC(=O)c2cc(O)c(O)c(O)c2)c1)c1cc(O)c(O)c(OC(=O)c2cc(O)c(O)c(O)c2)c1`, the outcome was “inactive”.
